Results filed as inconclusive are left out. Active and inactive are the calls of the source. Unless noted, calls come from the whole dose curve; as a rule, active = well fitted curve in the direction sought with a large enough effect in the repeat runs; inconclusive = weak or mixed curves; inactive = no such curve, though single readings can be large; an effect the other way counts as inactive or inconclusive.
What was measured:
[1] = molecular target: Thyrotropin receptor (Homo sapiens) (UniProt P16473); assay: qHTS assay to identify small molecule antagonists of the thyroid stimulating hormone receptor (TSHR) signaling pathway (AID 1259385; calls by dose curve; note: nearly all actives have a fitted effect of over 20% in size)
Outline: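 TSHR-HEK293 cells (800/well) plated 18 h, then compounds with Ro20-1724 and TSH at 1.5 ng/mL final, 30 min at room temperature. cAMP quantified by HTRF (cAMP-d2/anti-cAMP-cryptate, 1 h); 15 concentrations in triplicate.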

[2] = qHTS assay to identify small molecule agonists of the estrogen receptor alpha (ER-alpha) signaling pathway in the presence of an antagonist - cell viability counter screen (AID 1259386);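 note: series mostly up to about 92 µM; cells exposed to compounds for 22 h at 37 °C before the viability read; nearly all actives have a fitted effect of over 30% in size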
Outline: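 Cell viability in VM7Luc4E2 cells (endogenous full-length ER-alpha) measured by CellTiter-Fluor fluorescence in the same wells as the luciferase screen. Cells pre-cultured 5 days in charcoal-stripped serum, then treated 22 h with compounds at 15 concentrations plus 10.0nM ICI-182,780.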

[3] = molecular target: Progesterone receptor (Homo sapiens) (UniProt P06401); assay: qHTS assay to identify small molecule agonists of the progesterone receptor (PR) signaling pathway (AID 1346784; calls by dose curve; note: nearly all actives have a fitted effect of over 30% in size)
Outline: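 Agonist mode, quantitative HTS format in a HEK 293T line expressing a UAS-controlled beta-lactamase reporter; 16 hr compound exposure at 37C in 2% charcoal-stripped FBS, then LiveBLAzer B/G FRET fluorescence.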

[4] = molecular target: Progesterone receptor (Homo sapiens) (UniProt P06401); assay: qHTS assay to identify small molecule antagonists of the progesterone receptor (PR) signaling pathway (AID 1346795; active = well fitted inhibition curve with a large enough effect in the signal ratio in the repeat runs, not every such curve was filed as active; the % refers to the signal ratio)
Outline: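 HEK293T PR-UAS-bla reporter cells in charcoal-stripped serum (2%) received compound after a 6 hr settling period, followed by R5020 agonist at 1 nM final; 16 hr incubation preceded the FRET substrate step and fluorescence measurement.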

[5] = qHTS assay to identify small molecule antagonists of the progesterone receptor (PR) signaling pathway - cell viability counter screen (AID 1346798); note: series mostly up to about 92 µM; nearly all actives have a fitted effect of over 50% in size
Outline: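 Same-well multiplex: after 16 hr at 37C with compound and R5020 stimulation, HEK293T cells carrying a UAS-bla reporter received LiveBLAzer substrate (2 hr RT), then CellTiter-Glo (30 min RT) for luminescent viability.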

[6] = qHTS assay to identify small molecule agonists of the progesterone receptor (PR) signaling pathway - cell viability counter screen (AID 1346799; calls by dose curve; note: nearly all actives have a fitted effect of over 45% in size)
Outline: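 Counter screen for cytotoxicity: compound-treated PR-UAS-bla HEK293T cells (16 hr, 37C, 5% CO2) were assayed with CellTiter-Glo, luminescence measured after 30 min at room temperature.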

[7] = qHTS assay to identify small molecule antagonists of the TGF-beta/Smad signaling pathway - cell viability counter screen (AID 1346824); note: nearly all actives have a fitted effect of over 50% in size
Outline: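 SBE-bla HEK 293T cells, incubated overnight, then compound plus 0.25 ng/mL TGF-beta1 (stock added) for 5 hr at 37 C. Viability was read in the same wells by CellTiter-Glo luminescence after 30 min at room temperature.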

[8] = qHTS assay to identify small molecule agonists of the TGF-beta/Smad signaling pathway - cell viability counter screen (AID 1346829); note: top concentration of the series differs between compounds; nearly all actives have a fitted effect of over 45% in size
Outline: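 Compound-treated SBE-bla HEK 293T cells (5 hr, 37 C) were assessed for viability with CellTiter-Glo in parallel with the reporter read.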

[9] = qHTS assay to identify small molecule agonists of the TGF-beta/Smad signaling pathway (AID 1346859; active = well fitted activation curve with a large enough effect in the signal ratio in the repeat runs, not every such curve was filed as active; the % refers to the signal ratio; note: series mostly up to about 77 µM)
Outline: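 Smad-responsive beta-lactamase reporter cells (HEK 293T) received compounds from DMSO stocks after overnight attachment, were incubated 5 hr, then treated 2 hr with FRET substrate before dual-emission fluorescence measurement (405 nm excitation).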

[10] = molecular target: Thyrotropin-releasing hormone receptor (Homo sapiens) (UniProt P34981); assay: qHTS assay to identify small molecule antagonists of the thyrotropin-releasing hormone receptor (TRHR) signaling pathway (AID 1346877; active = well fitted inhibition curve with a large enough effect in the repeat runs, not every such curve was filed as active; note: series mostly up to about 51 µM)
Outline: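 TRHR-expressing HEK293 cells loaded with calcium dye for 2 h at 37 C; compounds pre-incubated 5 min at room temperature before TRH challenge at 1 nM final. Intracellular calcium fluorescence read kinetically for 3 min; 15 concentrations in triplicate.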

[11] = molecular target: Thyrotropin-releasing hormone receptor (Homo sapiens) (UniProt P34981); assay: qHTS assay to identify small molecule agonists of the thyrotropin-releasing hormone receptor (TRHR) signaling pathway (AID 1346891; calls by dose curve; note: series mostly up to about 58 µM)
Outline: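 Agonist-mode calcium mobilisation screen: TRHR-transfected HEK293 cells cultured overnight (18 h), dye-loaded for 2 h at 37 °C, exposed to compounds, and monitored by fluorescence for 3 min.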

[12] = Human pregnane X receptor (PXR) small molecule agonists, qHTS cell viability counter screen (AID 1346977); note: nearly all actives have a fitted effect of over 50% in size
Outline: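 Measures live-cell protease fluorescence (CellTiter-Fluor) in PXR-Luc HepG2 cells treated 24hr with compounds at 37C. Cells had 5hr to attach before pin transfer of DMSO solutions.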

[13] = Caspase-3/7 induction in HepG2 cells by small molecules, qHTS assay (AID 1346978); note: nearly all actives have a fitted effect of over 15% in size
Outline: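 Wild-type HepG2 cells, 2,000/well, settled 5 hr at 37 C and 5% CO2, then compound-treated for 17 hr; caspase-3/7 activity read by luminescent Caspase-Glo 3/7 after 30 min at room temperature.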

[14] = Caspase-3/7 induction in CHO-K1 cells by small molecules, qHTS cell viability counter screen (AID 1346979); note: nearly all actives have a fitted effect of over 35% in size
Outline: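 In the same wells as the caspase read, viability of compound-treated wild-type CHO-K1 cells was assessed using CellTiter-Fluor, added after 16hr at 37C and measured by fluorescence following 1hr further incubation.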

[15] = Caspase-3/7 induction in CHO-K1 cells by small molecules, qHTS assay (AID 1346980); note: nearly all actives have a fitted effect of over 15% in size
Outline: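 Wild-type CHO-K1 cells exposed to compounds for 17hr at 37 C, 5% CO2. Caspase-3/7 activity then measured by Caspase-Glo 3/7 luminescence after 30min at room temperature.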

[16] = Caspase-3/7 induction in HepG2 cells by small molecules, qHTS cell viability counter screen (AID 1346981); note: series mostly up to about 92 µM; nearly all actives have a fitted effect of over 30% in size
Outline: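 Wild-type HepG2 cells, 2,000/well, settled 5 hr at 37 C, 5% CO2 before compound addition. Viability read by CellTiter-Fluor fluorescence, reagent added after 16 hr compound exposure, then 1 hr at 37C, in the same wells as the caspase read.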

[17] = molecular target: Nuclear receptor subfamily 1 group I member 2 (Homo sapiens) (UniProt O75469); assay: Human pregnane X receptor (PXR) small molecule agonists, qHTS assay (AID 1346982); note: nearly all actives have a fitted effect of over 35% in size
Outline: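 PXR-Luc HepG2 reporter cells (CYP3A4-driven luciferase) in 5% charcoal-stripped FBS medium, plated 5 h before compound addition, then treated 24 h at 37C. Luciferase read by ONE-Glo luminescence after 30 min at room temperature.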

Measured: Potency

Progesterone receptor (Homo sapiens), sequence (P06401 whole entry, looked up): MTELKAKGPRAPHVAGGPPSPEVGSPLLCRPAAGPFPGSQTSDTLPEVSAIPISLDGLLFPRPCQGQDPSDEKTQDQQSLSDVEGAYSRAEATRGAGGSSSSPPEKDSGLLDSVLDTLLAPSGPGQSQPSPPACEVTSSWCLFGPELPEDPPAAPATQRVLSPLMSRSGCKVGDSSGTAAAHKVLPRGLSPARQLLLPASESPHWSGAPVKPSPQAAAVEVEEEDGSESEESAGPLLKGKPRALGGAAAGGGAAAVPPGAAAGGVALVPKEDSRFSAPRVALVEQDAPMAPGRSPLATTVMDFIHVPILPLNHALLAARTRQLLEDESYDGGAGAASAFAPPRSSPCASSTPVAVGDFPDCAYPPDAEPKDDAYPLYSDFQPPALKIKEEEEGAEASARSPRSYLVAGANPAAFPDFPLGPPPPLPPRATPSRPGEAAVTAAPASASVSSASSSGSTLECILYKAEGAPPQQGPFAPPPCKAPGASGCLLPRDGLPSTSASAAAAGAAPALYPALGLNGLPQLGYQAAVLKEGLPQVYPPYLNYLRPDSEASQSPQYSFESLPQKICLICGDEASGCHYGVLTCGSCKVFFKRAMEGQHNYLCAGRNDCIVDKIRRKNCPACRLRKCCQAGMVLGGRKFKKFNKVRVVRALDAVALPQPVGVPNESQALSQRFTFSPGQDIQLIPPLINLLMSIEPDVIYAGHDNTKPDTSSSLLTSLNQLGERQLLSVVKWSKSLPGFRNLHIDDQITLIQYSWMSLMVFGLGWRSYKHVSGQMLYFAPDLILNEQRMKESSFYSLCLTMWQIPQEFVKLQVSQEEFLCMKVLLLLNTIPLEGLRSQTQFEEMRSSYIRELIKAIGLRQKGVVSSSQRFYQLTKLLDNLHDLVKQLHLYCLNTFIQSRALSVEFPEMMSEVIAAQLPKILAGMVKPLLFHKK
Thyrotropin-releasing hormone receptor (Homo sapiens), sequence (P34981 whole entry, looked up): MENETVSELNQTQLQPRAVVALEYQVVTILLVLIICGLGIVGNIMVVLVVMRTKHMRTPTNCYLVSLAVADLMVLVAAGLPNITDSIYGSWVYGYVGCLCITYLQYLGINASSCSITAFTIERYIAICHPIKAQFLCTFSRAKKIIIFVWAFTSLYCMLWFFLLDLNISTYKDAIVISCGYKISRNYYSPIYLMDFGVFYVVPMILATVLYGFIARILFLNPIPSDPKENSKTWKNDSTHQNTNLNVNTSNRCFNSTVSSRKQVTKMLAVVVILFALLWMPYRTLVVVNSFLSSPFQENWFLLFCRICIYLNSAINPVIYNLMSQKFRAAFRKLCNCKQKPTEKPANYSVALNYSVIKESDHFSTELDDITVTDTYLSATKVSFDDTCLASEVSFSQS
Nuclear receptor subfamily 1 group I member 2 (Homo sapiens), sequence (O75469 whole entry, looked up): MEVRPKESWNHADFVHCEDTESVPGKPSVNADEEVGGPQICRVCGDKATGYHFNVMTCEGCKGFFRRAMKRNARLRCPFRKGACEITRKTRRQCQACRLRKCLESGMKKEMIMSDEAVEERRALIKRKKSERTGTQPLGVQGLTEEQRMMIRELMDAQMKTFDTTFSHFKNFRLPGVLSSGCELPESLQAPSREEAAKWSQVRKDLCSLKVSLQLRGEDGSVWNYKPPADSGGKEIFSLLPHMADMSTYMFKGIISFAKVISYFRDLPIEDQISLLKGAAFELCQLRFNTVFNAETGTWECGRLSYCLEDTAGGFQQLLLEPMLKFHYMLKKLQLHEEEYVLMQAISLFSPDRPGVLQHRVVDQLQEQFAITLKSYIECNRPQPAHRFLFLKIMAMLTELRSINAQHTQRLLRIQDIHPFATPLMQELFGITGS
Thyrotropin receptor (Homo sapiens), sequence (P16473 whole entry, looked up): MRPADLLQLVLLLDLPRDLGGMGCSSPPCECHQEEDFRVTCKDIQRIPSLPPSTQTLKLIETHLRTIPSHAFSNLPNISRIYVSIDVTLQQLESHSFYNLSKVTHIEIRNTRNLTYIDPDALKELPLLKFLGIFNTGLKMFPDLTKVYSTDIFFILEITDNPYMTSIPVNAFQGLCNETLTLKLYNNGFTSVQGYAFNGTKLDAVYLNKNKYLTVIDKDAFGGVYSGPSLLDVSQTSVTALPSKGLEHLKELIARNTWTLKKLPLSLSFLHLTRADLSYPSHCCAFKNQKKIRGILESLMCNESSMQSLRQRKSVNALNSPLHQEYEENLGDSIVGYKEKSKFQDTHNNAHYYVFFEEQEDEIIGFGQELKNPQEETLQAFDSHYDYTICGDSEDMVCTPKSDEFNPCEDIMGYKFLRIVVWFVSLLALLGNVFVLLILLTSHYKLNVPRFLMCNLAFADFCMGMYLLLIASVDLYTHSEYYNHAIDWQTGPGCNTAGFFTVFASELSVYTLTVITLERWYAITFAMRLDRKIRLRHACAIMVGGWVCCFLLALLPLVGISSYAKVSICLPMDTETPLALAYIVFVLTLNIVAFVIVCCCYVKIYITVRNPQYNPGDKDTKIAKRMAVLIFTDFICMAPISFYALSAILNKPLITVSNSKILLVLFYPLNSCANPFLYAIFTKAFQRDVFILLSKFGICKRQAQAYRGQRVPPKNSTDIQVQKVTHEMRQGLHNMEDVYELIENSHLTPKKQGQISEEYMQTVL

COC(=O)C(Cl)C(=O)OC
inactive: [1] | [2] | [3] | [4] | [5] | [6] | [7] | [8] | [9] | [10] | [11] | [12] | [13] | [14] | [15] | [16] | [17]

Clc1cccc(SC2CCNCC2)n1
inactive: [1] | [2] | [3] | [4] | [5] | [6] | [7] | [8] | [9] | [12] | [13] | [14] | [15] | [16]

O=C(NC(=O)c1c(F)cccc1F)Nc1ccc(OC(F)(F)C(F)OC(F)(F)F)c(Cl)c1 (centres undefined)
inactive: [1] | [2] | [3] | [4] | [5] | [6] | [7] | [8] | [9] | [11] | [12] | [13] | [14] | [15] | [16] | [17]

CCOc1nc(F)cc2nc(S(=O)(=O)Nc3c(Cl)cccc3Cl)nn12
inactive: [1] | [2] | [3] | [4] | [5] | [6] | [7] | [8] | [9] | [10] | [11] | [12] | [13] | [14] | [15] | [17]

Cc1ccc2ccccc2c1
inactive: [1] | [2] | [3] | [4] | [5] | [6] | [7] | [8] | [9] | [10] | [11] | [12] | [13] | [14] | [15] | [16] | [17]

CC(Cl)Cl
inactive: [1] | [2] | [3] | [4] | [5] | [6] | [7] | [8] | [9] | [10] | [12] | [13] | [14] | [15] | [16]

Clc1cccc2ccccc12
inactive: [1] | [2] | [3] | [4] | [5] | [6] | [7] | [8] | [9] | [11] | [12] | [13] | [14] | [15] | [16]

O=C(O)C(F)(F)C(F)(F)C(F)(F)C(F)(F)C(F)(F)C(F)(F)C(F)(F)C(F)(F)C(F)(F)F
inactive: [1] | [2] | [3] | [4] | [5] | [6] | [7] | [8] | [9] | [12] | [13] | [14] | [15] | [16]

Cc1ccc(N)cc1C
inactive: [1] | [2] | [3] | [4] | [5] | [6] | [7] | [8] | [9] | [11] | [12] | [13] | [14] | [15] | [16]
